# Laboratory results: PubChem BioAssay (NCATS)
# Results filed as inconclusive are left out. Activity calls are given as the source filed them. Unless noted, calls come from the whole dose curve; as a rule, active = well fitted cell-killing curve with a large enough effect; inconclusive = small, poorly fitted or top-dose-only effect, or effect the other way; inactive = no such curve, though single readings can be large or run the other way.
# Tests used:
# [1] = Quantitative High-Throughput drug screen in 47 multiple myeloma cell lines against the NCATS MIPE library collection: KMS28PE_JCRB cell viability assay (AID 1918983); note: nearly all actives have a fitted effect of over 35% in size
# Method in brief: (§1)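 qHTS format: cells plated (500/well), pin-dosed with MIPE 4.0 compounds, kept 48 h at 37 °C. Readout was CellTiter-Glo luminescence, median RLU.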
# [2] = Quantitative High-Throughput drug screen in 47 multiple myeloma cell lines against the NCATS MIPE library collection: L363_DSMZ cell viability assay (AID 1918984); note: nearly all actives have a fitted effect of over 40% in size
# Method in brief: as §1
# [3] = Quantitative High-Throughput drug screen in 47 multiple myeloma cell lines against the NCATS MIPE library collection: KMS34_JCRB cell viability assay (AID 1918985); note: nearly all actives have a fitted effect of over 40% in size
# Method in brief: as §1
# [4] = Quantitative High-Throughput drug screen in 47 multiple myeloma cell lines against the NCATS MIPE library collection: OCIMY5_PLB cell viability assay (AID 1918988); note: nearly all actives have a fitted effect of over 65% in size
# Method in brief: as §1
# [5] = Quantitative High-Throughput drug screen in 47 multiple myeloma cell lines against the NCATS MIPE library collection: OPM1_PLB cell viability assay (AID 1918989); note: nearly all actives have a fitted effect of over 40% in size
# Method in brief: as §1
# [6] = Quantitative High-Throughput drug screen in 47 multiple myeloma cell lines against the NCATS MIPE library collection: SKMM1_PLB cell viability assay (AID 1919863); conditions: SKMM1 myeloma viability, CellTiter-Glo ATP, 48 h; viability: stronger effect = lower value; note: nearly all actives have a fitted effect of over 35% in size
# Method in brief: as §1
# [7] = Quantitative High-Throughput drug screen in 47 multiple myeloma cell lines against the NCATS MIPE library collection: U266_ATCC cell viability assay (AID 1919864); note: nearly all actives have a fitted effect of over 35% in size;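 for viability (% of DMSO control): 0% = media-only wells without cells and 100% = DMSO-only wells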
# Method in brief: as §1
# [8] = Quantitative High-Throughput drug screen in 47 multiple myeloma cell lines against the NCATS MIPE library collection: XG6_PLB cell viability assay (AID 1919865); note: nearly all actives have a fitted effect of over 40% in size
# Method in brief: as §1
# [9] = Quantitative High-Throughput drug screen in 47 multiple myeloma cell lines against the NCATS MIPE library collection: XG1_PLB cell viability assay (AID 1919866); note: nearly all actives have a fitted effect of over 35% in size
# Method in brief: as §1
# [10] = Quantitative High-Throughput drug screen in 47 multiple myeloma cell lines against the NCATS MIPE library collection: VP6_DJ cell viability assay (AID 1919867); note: nearly all actives have a fitted effect of over 40% in size
# Method in brief: as §1
# [11] = Quantitative High-Throughput drug screen in 47 multiple myeloma cell lines against the NCATS MIPE library collection: UTMC2_PLB cell viability assay (AID 1919868); conditions: CellTiter-Glo ATP luminescence, 48 h; viability (% of DMSO control): at 45.8 µM (top of the series) unless noted; note: nearly all actives have a fitted effect of over 55% in size
# Method in brief: as §1
# [12] = Quantitative High-Throughput drug screen in 47 multiple myeloma cell lines against the NCATS MIPE library collection: PE2_PLB cell viability assay (AID 1919869); note: nearly all actives have a fitted effect of over 35% in size
# Method in brief: as §1
# [13] = Quantitative High-Throughput drug screen in 47 multiple myeloma cell lines against the NCATS MIPE library collection: PCM6_Riken cell viability assay (AID 1919870); note: nearly all actives have a fitted effect of over 30% in size
# Method in brief: as §1
# [14] = Quantitative High-Throughput drug screen in 47 multiple myeloma cell lines against the NCATS MIPE library collection: RPMI8226_ATCC cell viability assay (AID 1919871); note: nearly all actives have a fitted effect of over 30% in size
# Method in brief: as §1
# [15] = Quantitative High-Throughput drug screen in 47 multiple myeloma cell lines against the NCATS MIPE library collection: OPM2_DSMZ cell viability assay (AID 1919872); note: nearly all actives have a fitted effect of over 30% in size
# Method in brief: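 Approved and investigational drugs from MIPE 4.0 were added by pin tool to 500 cells per well. After 48 hours at 37C, ATP-based CellTiter-Glo luminescence indicated remaining viability.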
# [16] = Quantitative High-Throughput drug screen in 47 multiple myeloma cell lines against the NCATS MIPE library collection: KMS28BM_JCRB cell viability assay (AID 1919874); note: nearly all actives have a fitted effect of over 35% in size
# Method in brief: as §1
# [17] = qHTS drug screen for cell cycle checkpoint inhibitors in PARPi-resistant BRCA-mutant ovarian cancer cell lines. (AID 1963452; calls by dose curve); conditions: PEO1/OlaR viability, CellTiter-Glo luminescence, 96 h; for Z-AUC: stronger effect = lower value
# Method in brief: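 PEO1, PEO4 and PEO1/OlaR ovarian cancer cells, 600 per well, exposed 96 h at 37C to a dilution series. Viability read by CellTiter-Glo luminescence, normalized to DMSO and empty wells; activity summarized as Z-AUC.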
# [18] = Quantitative High-Throughput drug screen in 47 multiple myeloma cell lines against the NCATS MIPE library collection: KMS11_JCRBsus cell viability assay (AID 1919873); note: nearly all actives have a fitted effect of over 50% in size
# Method in brief: as §1
# [19] = qHTS for identification of novel therapeutic agents for treatment of microphthalmiaassociated transcription factor (MiT) renal cell carcinoma (RCC) (AID 1963991; calls by dose curve;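 for z-score: curves scaled with 100% = DMSO viability and 0% = empty wells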); conditions: CellTiter-Glo, 48 h; for z-score: stronger effect = lower value
# Method in brief: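 UOK109/UOK124/UOK145 (TFE3 fusions, three partners); 500 cells/well; MIPE v4.0, 1912 cpds, 11 conc.; 48 h, 37 C; CellTiter-Glo, 15 min RT; lum. Norm.: DMSO 100%, empty 0%.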
# [20] = Quantitative High-Throughput drug screen in 47 multiple myeloma cell lines against the NCATS MIPE library collection: OCIMY7_PLB cell viability assay (AID 1918987); note: nearly all actives have a fitted effect of over 65% in size
# Method in brief: as §1
# [21] = measured here: PEO1 parental Z-AUC
# [22] = TFE3-RCC UOK109 viability, measured here: UOK109 Z-AUC
# [23] = TFE3-RCC viability, measured here: UOK124 Z-AUC
# [24] = TFE3-RCC viability, measured here: UOK145 Z-AUC
# Potency is the fitted concentration of half-maximal effect.
structure (smiles),measurement,setting,value
Cc1ccc(C(=O)Nc2cccc(C(F)(F)F)c2)cc1-c1ccc2nc(NCCN3CCOCC3)ncc2c1,Potency,[1],14800 nM (active)
same,Potency,[2],1050 nM (active)
same,Potency,[3],9350 nM (active)
same,Potency,[4],14800 nM (active)
same,Potency,[5],7430 nM (active)
same,Potency,[6],16600 nM (active)
same,Potency,[7],14800 nM (active)
same,Potency,[8],3320 nM (active)
same,Potency,[9],4690 nM (active)
same,Potency,[10],11800 nM (active)
same,Potency,[11],5900 nM (active)
same,Potency,[12],4690 nM (active)
same,Potency,[13],5900 nM (active)
same,Potency,[14],5900 nM (active)
same,Potency,[15],18700 nM (active)
same,Potency,[16],18700 nM (active)
same,Z-AUC,[17],0.224 (inactive)
same,Z-AUC,[17]; [21],-0.409
same,Z-AUC,[17]; measured here: PEO4 Z-AUC,-0.0261
N#Cc1c(O)c2c(-c3ccc(-c4ccccc4O)cc3)csc2[nH]c1=O,Potency,[1],13200 nM (active)
same,Potency,[2],inactive
same,Potency,[3],inactive
same,Potency,[4],inactive
same,Potency,[7],inactive
same,Potency,[8],inactive
same,Potency,[9],inactive
same,Potency,[12],inactive
same,Potency,[13],inactive
same,Potency,[14],inactive
same,Potency,[15],inactive
same,Potency,[18],inactive
same,Z-AUC,[17],0.825 (inactive)
same,Z-AUC,[17]; [21],1.08
same,Z-AUC,[17]; measured here: PEO4 Z-AUC,1.07
same,z-score,[19]; [22],0.657
same,z-score,[19]; [23],0.453
same,z-score,[19]; [24],0.62
C#Cc1cccc(Nc2ncnc3cc(OC)c(OCCCCCCC(=O)NO)cc23)c1,Potency,[1],118 nM (active)
same,Potency,[2],52.6 nM (active)
same,Potency,[3],1050 nM (active)
same,Potency,[4],5.3 nM (active)
same,Potency,[7],105 nM (active)
same,Potency,[9],74.3 nM (active)
same,Potency,[10],296 nM (active)
same,Potency,[12],93.5 nM (active)
same,Potency,[13],187 nM (active)
same,Potency,[14],1870 nM (active)
same,Potency,[15],1480 nM (active)
same,Potency,[16],33.2 nM (active)
same,Potency,[17],616 nM (active)
same,Z-AUC,[17]; [21],-1.22
same,Z-AUC,[17]; measured here: PEO4 Z-AUC,-1.32
C[C@@]12O[C@@H](C[C@]1(O)CO)n1c3ccccc3c3c4c(c5c6ccccc6n2c5c31)CNC4=O,Potency,[1],2090 nM (active)
same,Potency,[3],526 nM (active)
same,Potency,[20],66.2 nM (active)
same,Potency,[4],526 nM (active)
same,Potency,[5],264 nM (active)
same,Potency,[6],5260 nM (active)
same,Potency,[7],2090 nM (active)
same,Potency,[8],209 nM (active)
same,Potency,[9],132 nM (active)
same,Potency,[10],264 nM (active)
same,Potency,[11],118 nM (active)
same,Potency,[12],118 nM (active)
same,Potency,[13],526 nM (active)
same,Potency,[14],1320 nM (active)
same,Potency,[15],1480 nM (active)
same,Potency,[18],418 nM (active)
same,Potency,[16],833 nM (active)
same,Z-AUC,[17],-1.24 (inactive)
same,Z-AUC,[17]; [21],-0.538
same,Z-AUC,[17]; measured here: PEO4 Z-AUC,-0.928
same,Potency,"[19]; TFE3-RCC UOK109 viability, active = Z-AUC below -0.8 in all three lines",5260 nM (active)
same,z-score,[19]; [22],-1.64
same,z-score,[19]; [23],-0.853
same,z-score,[19]; [24],-1.26
Cc1nc2ccc(CN(C)c3ccc(C(=O)N[C@@H](CCC(=O)O)C(=O)O)s3)cc2c(=O)[nH]1,Potency,[1],inactive
same,Potency,[2],1480 nM (active)
same,Potency,[4],5260 nM (active)
same,Potency,[5],469 nM (active)
same,Potency,[7],11800 nM (active)
same,Potency,[8],inactive
same,Potency,[9],235 nM (active)
same,Potency,[10],inactive
same,Potency,[11],1660 nM (active)
same,Potency,[12],inactive
same,Potency,[14],inactive
same,Potency,[18],9.3 nM (active)
same,Potency,[16],inactive
same,Z-AUC,[17],-1.54 (inactive)
same,Z-AUC,[17]; [21],-1.34
same,Z-AUC,[17]; measured here: PEO4 Z-AUC,-0.15
COC(=O)C1=C(C)NC(C)=C(C(=O)OCCN2CCN(C(c3ccccc3)c3ccccc3)CC2)C1c1cccc([N+](=O)[O-])c1 (stereo not given),Potency,[1],inactive
same,Potency,[2],inactive
same,Potency,[20],inactive
same,Potency,[5],inactive
same,viability,[6],126% (inactive)
same,Potency,[8],2640 nM (active)
same,Potency,[9],inactive
same,Potency,[10],4180 nM (active)
same,Potency,[12],inactive
same,Potency,[14],inactive
same,Potency,[15],inactive
same,Potency,[18],inactive
same,Z-AUC,[17],-0.27 (inactive)
same,Z-AUC,[17]; [21],-0.345
same,Z-AUC,[17]; measured here: PEO4 Z-AUC,0.196
same,z-score,[19]; [22],0.729
same,z-score,[19]; [23],0.516
same,z-score,[19]; [24],-0.011
C[C@@H]1CN(CC(=O)Nc2ccc3c(c2)Cc2cccc(-c4cc(=O)cc(N5CCOCC5)o4)c2S3)C[C@H](C)O1,Potency,[1],9350 nM (active)
same,Potency,[2],14800 nM (active)
same,Potency,[20],1320 nM (active)
same,Potency,[4],20900 nM (active)
same,Potency,[5],16600 nM (active)
same,Potency,[8],9350 nM (active)
same,Potency,[9],5900 nM (active)
same,Potency,[10],16600 nM (active)
same,Potency,[11],6620 nM (active)
same,Potency,[12],13200 nM (active)
same,Potency,[13],9350 nM (active)
same,Potency,[18],16600 nM (active)
same,Z-AUC,[17],0.729 (inactive)
same,Z-AUC,[17]; [21],0.761
same,Z-AUC,[17]; measured here: PEO4 Z-AUC,0.901
CC(=O)Nc1nc(C)c(-c2ccc(Cl)c(S(=O)(=O)NCCO)c2)s1,Potency,[1],16600 nM (active)
same,Potency,[2],1180 nM (active)
same,Potency,[20],105 nM (active)
same,Potency,[4],9350 nM (active)
same,Potency,[5],2960 nM (active)
same,Potency,[8],2090 nM (active)
same,Potency,[9],1660 nM (active)
same,Potency,[10],2640 nM (active)
same,Potency,[11],526 nM (active)
same,Potency,[12],4690 nM (active)
same,Potency,[13],4690 nM (active)
same,Potency,[14],16600 nM (active)
same,Potency,[15],14800 nM (active)
same,Potency,[18],5260 nM (active)
same,Z-AUC,[17],-1.67 (inactive)
same,Z-AUC,[17]; [21],-0.921
same,Z-AUC,[17]; measured here: PEO4 Z-AUC,-1.08
CC(C)Nc1cc(C(F)(F)F)cc2nc(NC(=O)c3cccnc3)nn12,Potency,[1],inactive
same,Potency,[2],inactive
same,Potency,[3],inactive
same,Potency,[4],8330 nM (active)
same,Potency,[7],7430 nM (active)
same,Potency,[9],inactive
same,Potency,[12],inactive
same,Potency,[13],inactive
same,Potency,[14],inactive
same,Potency,[16],inactive
same,Z-AUC,[17],0.923 (inactive)
same,Z-AUC,[17]; [21],0.905
same,Z-AUC,[17]; measured here: PEO4 Z-AUC,1.12
